{"source": "paper PMC7819943", "about": "“Rice protein-binding microarrays: a tool to detect cis-acting elements near promoter regions in rice”", "note": "In all, about 68,000 sequences were measured (“fluorescence intensity (a.u.)”: median about 9,100, highest 2% from about 16,000 on). What follows is part of a selection rich in the highest values, with near analogues and random picks from the rest."}
{"target": "OsWRKY34 (Oryza sativa, UniProt Q0JBA9 1-250)", "sequence (Q0JBA9 entry or part of it)": "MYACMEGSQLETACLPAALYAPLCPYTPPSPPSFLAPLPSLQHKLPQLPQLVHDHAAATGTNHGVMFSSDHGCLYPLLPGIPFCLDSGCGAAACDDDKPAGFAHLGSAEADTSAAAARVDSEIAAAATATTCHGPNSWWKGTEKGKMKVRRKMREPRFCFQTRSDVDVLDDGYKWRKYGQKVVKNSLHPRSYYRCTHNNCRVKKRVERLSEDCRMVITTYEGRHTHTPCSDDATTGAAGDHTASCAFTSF", "experiment": "protein-binding microarray (RPBM); PBS, 2% BSA, 51.3 ng/ul salmon testes DNA, 50 uM zinc acetate, 200 nM TF, 25 C, 1 h; high values mean tight binding", "details": "protein: recombinant; tags: N-terminal polyhistidine and DsRed monomer fusion (pET32a); label: CyDye5-dUTP incorporated in the synthesized complementary strand; 3' TTTTT single-stranded linker to array surface; dsDNA, one strand shown", "summary_of_the_method": "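The binding signal is fluorescence intensity per array feature (arbitrary units). Readings came from an Axon 4000B scanner after a washed, 2% BSA-blocked, double-stranded custom Agilent array had been incubated for 1 h at 25 °C with 200 nM protein and 50 µM zinc acetate. The protein was a Ni–NTA-purified transcription factor fused N-terminally to polyhistidine and DsRed, expressed in E. coli BL21-CodonPlus.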"}
{"sequence": "TTGGTTGCATGTTTTTTCACGTAAAATCTTAATTTTTGCACGGAGTCACCTAGTGCAG", "binding signal": "8150 fluorescence intensity (a.u.)"}
{"sequence": "TCCCTCTGTTCAAAATGTTTGACACCGTTGACTTTTTAAGCGGAGTCACCTAGTGCAG", "binding signal": "20700 fluorescence intensity (a.u.)"}
{"sequence": "TCTTCGGCCTCTCCGCCTCCGCCATTGACAGCGTTGACCACGGAGTCACCTAGTGCAG", "binding signal": "18300 fluorescence intensity (a.u.)"}
{"sequence": "TACGAGGAGGGCCCATGCGTCGGTGGGTAGGGTGAAAAGACGGAGTCACCTAGTGCAG", "binding signal": "8690 fluorescence intensity (a.u.)"}
{"sequence": "ATTGTCCATGATGTTCTTCCTTTTCTTTTTCGTTGTCAAACGGAGTCACCTAGTGCAG", "binding signal": "10300 fluorescence intensity (a.u.)"}
{"sequence": "TTCACACCGTCGTATTTGCCACTTTACTGACGCTCGAAGCCGGAGTCACCTAGTGCAG", "binding signal": "8060 fluorescence intensity (a.u.)"}
{"sequence": "TGGCTCCTTTTAAGTTATTCTTCCCAAACAGACATGATTTCGGAGTCACCTAGTGCAG", "binding signal": "8660 fluorescence intensity (a.u.)"}
{"sequence": "TACTCCCTCCGTTTCAAATGACACCATTGACTTTTTAGCACGGAGTCACCTAGTGCAG", "binding signal": "9430 fluorescence intensity (a.u.)"}
{"sequence": "GCTGTTTCCTGGAGGTTCCATCCATGCTATCCTGTGCTCGCGGAGTCACCTAGTGCAG", "binding signal": "8470 fluorescence intensity (a.u.)"}
{"sequence": "CGCTGTTTTTTTTTTATTTTGACGGGTAGTAGAGGCCGCGCGGAGTCACCTAGTGCAG", "binding signal": "9990 fluorescence intensity (a.u.)"}
{"sequence": "CCGCTGGCCCTTGTTGACACCTTGACTACGAAATGTATTCCGGAGTCACCTAGTGCAG", "binding signal": "8980 fluorescence intensity (a.u.)"}
{"sequence": "TCTCCAGCTTTTTTCTGTTCCTCTGGTCTTGATTCTTGAACGGAGTCACCTAGTGCAG", "binding signal": "18200 fluorescence intensity (a.u.)"}
{"sequence": "TCCTCTCTGTCTCCGCCGATCTGCTCTGCCGCGACGCGCCCGGAGTCACCTAGTGCAG", "binding signal": "8180 fluorescence intensity (a.u.)"}
{"sequence": "GCTGTCGTTGAATTTTTGTTTGTTTTCTTGGCGTGTTGCACGGAGTCACCTAGTGCAG", "binding signal": "13300 fluorescence intensity (a.u.)"}
{"sequence": "CCCTGGCAAATGTTCTTTCTCCTCTATTTTCCATCTCCAACGGAGTCACCTAGTGCAG", "binding signal": "9120 fluorescence intensity (a.u.)"}
{"sequence": "ATTTCCCCTGAACTCTACGTTTACAGGTTATGGTTATCTCCGGAGTCACCTAGTGCAG", "binding signal": "8350 fluorescence intensity (a.u.)"}
{"sequence": "ATATAGGGGTTGGTCTTCCACGTCAAATTTGGGGTAGATACGGAGTCACCTAGTGCAG", "binding signal": "10200 fluorescence intensity (a.u.)"}
{"sequence": "CGTCTCGTTTCTCATCTCAAAATTTCGCGCCTCGTCGCCGCGGAGTCACCTAGTGCAG", "binding signal": "8640 fluorescence intensity (a.u.)"}
{"sequence": "GGAGGCGGTGGTGTTGGAGTTGGAGGGCGCGTGGAGGTGGCGGAGTCACCTAGTGCAG", "binding signal": "12900 fluorescence intensity (a.u.)"}
{"sequence": "CAGACTTTTCAGCTTCGGTTTCCCTTGTTTCTGATCTTTCCGGAGTCACCTAGTGCAG", "binding signal": "8440 fluorescence intensity (a.u.)"}
{"sequence": "TTCTGATATCTGGTCATATTTTTTTGAACAGGTAGCTATTCGGAGTCACCTAGTGCAG", "binding signal": "27000 fluorescence intensity (a.u.)"}
{"sequence": "AAATACTCCCTCCGTATTTTAATGTATGACACCGTTGACTCGGAGTCACCTAGTGCAG", "binding signal": "10300 fluorescence intensity (a.u.)"}
{"sequence": "AATTTCTGCTGCCATTTTCTATGTTCTTTAGTCTAAGTTTCGGAGTCACCTAGTGCAG", "binding signal": "14700 fluorescence intensity (a.u.)"}
